“And” between values parts separate entries of the source, which are not always exact repeats. Equal entries are not always repeated. Records with an inconclusive call do not appear. Where a structure was tested more than once in an assay, its records may differ in their call. The source made the active and inactive calls. The calls were made as follows: active = hit-call score of the fitted dose curve at least 0.9, where 1 is the maximum; inconclusive = response in the unintended direction; inactive = score below 0.9.
Key:
[1] = ATG_XTT_Cytotoxicity: Cytotoxicity Assessment in the Attagene TRANS-FACTORIAL HepG2 Assay (AID 2283584);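 as to AC50: cells exposed to compound for 24 h before reading; active means loss of viability signal versus DMSO baseline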
Procedure, shortened: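 Cells: human HepG2, transiently transfected with MRTU reporter constructs. Exposure 24 h. Readout: XTT, cell number. Baseline/neg ctrl DMSO; loss-of-signal scored.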

[2] = TOX21_p53_BLA_p2_viability: Viability Assessment in the Tox21 HCT-116 p53 Agonism Beta-lactamase Assay, Phase 2 (AID 2283591);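 also: compound exposure lasted 16 h at 37 °C; actives lower the ATP signal meaning cytotoxicity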
Procedure, shortened: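 HCT-116 p53-bla cells (4000/well) rested 5 h at 37C, then received compounds in DMSO (217-fold dilution) for 16 h at 37C, 5% CO2. After the CCF4 read, CellTiter-Glo was added; ATP luminescence was read after 30 min at room temperature.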

[3] = biological target: Cellular tumor antigen p53 (Homo sapiens) (UniProt P04637); assay: TOX21_p53_BLA_p2_ratio: Tox21 HCT-116 p53 Agonism Beta-lactamase Assay, Ratio, Phase 2 (AID 2283592)
Procedure, shortened: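 Plated HCT116 p53-bla cells (4000/well) received compound after 5 h, then 16 h at 37C/5% CO2. CCF4-AM added, 2 h RT. Ratio of 460 to 530 nm emission taken as the p53 reporter signal.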

[4] = TOX21_p53_BLA_p3_viability: Viability Assessment in the Tox21 HCT-116 p53 Agonism Beta-lactamase Assay, Phase 3 (AID 2283593);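 also: cells exposed to compound for 16 h before reading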
Procedure, shortened: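 HCT-116 cells (4000/well) rested 5 h at 37C, then got DMSO compounds by pin tool (217-fold dilution) for 16 h at 37C, 5% CO2. After the bla read, CellTiter-Glo was added and luminescence read at 30 min, room temperature.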

[5] = biological target: Cellular tumor antigen p53 (Homo sapiens) (UniProt P04637); assay: TOX21_p53_BLA_p3_ratio: Tox21 HCT-116 p53 Agonism Beta-lactamase Assay, Ratio, Phase 3 (AID 2283596)
Procedure, shortened: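 Cells were seeded at 4000/well, rested 5 h at 37C, then dosed with DMSO compound solutions (217-fold dilution) for 16 h. CCF4-AM substrate was loaded for 2 h at room temperature, and the 460/530 nm emission ratio was fitted for gain of signal versus DMSO.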

[6] = TOX21_p53_BLA_p4_viability: Viability Assessment in the Tox21 HCT-116 p53 Agonism Beta-lactamase Assay, Phase 4 (AID 2283597);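 also: hits lower the luminescence signal meaning cytotoxicity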
Procedure, shortened: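 Readout: ATP luminescence (CellTiter-Glo), measured 30 min after reagent addition at RT. The reagent followed a 2 h CCF4-AM incubation, and the cells had been exposed to compound for 16 h at 37C.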

[7] = biological target: Cellular tumor antigen p53 (Homo sapiens) (UniProt P04637); assay: TOX21_p53_BLA_p5_ratio: Tox21 HCT-116 p53 Agonism Beta-lactamase Assay, Ratio, Phase 5 (AID 2283599)
Procedure, shortened: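 HCT-116 cells carrying a p53-inducible beta-lactamase reporter were seeded at 4000 cells/well and dosed after 5 h with compound in DMSO (217-fold dilution). After 16 h at 37C, CCF4-AM substrate was added for 2 h, and the 460/530 nm emission ratio was scored as gain-of-signal versus DMSO.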

[8] = TOX21_p53_BLA_p5_viability: Viability Assessment in the Tox21 HCT-116 p53 Agonism Beta-lactamase Assay, Phase 5 (AID 2283600)
Procedure, shortened: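 Workflow: seed 4000 cells per well, wait 5 h, add compounds (DMSO, 217-fold dilution), incubate 16 h, load CCF4-AM 2 h, add CellTiter-Glo, read luminescence after 30 min.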

[9] = biological target: Cellular tumor antigen p53 (Homo sapiens) (UniProt P04637); assay: TOX21_p53_BLA_p4_ratio: Tox21 HCT-116 p53 Agonism Beta-lactamase Assay, Ratio, Phase 4 (AID 2283601)
Procedure, shortened: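 HCT116 cells carrying an inducible beta-lactamase reporter were plated at 4000 cells/well, rested 5 h, then exposed to compounds in DMSO (217-fold dilution) for 16 h at 37C. CCF4-AM substrate was loaded 2 h at room temperature; 460/530 nm emission ratio scored gain-of-signal versus DMSO.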

Measured: AC50

Cellular tumor antigen p53 (Homo sapiens), sequence (P04637 whole entry, looked up): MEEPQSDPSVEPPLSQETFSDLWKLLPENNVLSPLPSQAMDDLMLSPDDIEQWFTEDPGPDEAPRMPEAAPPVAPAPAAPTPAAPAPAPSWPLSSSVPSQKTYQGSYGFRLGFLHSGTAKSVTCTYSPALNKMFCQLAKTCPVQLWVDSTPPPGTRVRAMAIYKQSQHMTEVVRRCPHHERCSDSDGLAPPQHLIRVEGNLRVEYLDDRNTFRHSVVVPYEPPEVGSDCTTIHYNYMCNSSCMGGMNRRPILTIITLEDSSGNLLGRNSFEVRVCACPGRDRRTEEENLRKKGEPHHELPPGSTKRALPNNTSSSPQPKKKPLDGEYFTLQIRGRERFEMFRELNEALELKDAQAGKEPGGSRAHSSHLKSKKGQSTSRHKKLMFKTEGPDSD

OCCOCCOCCOCCO
inactive: all assays above

CC(=O)OCCOC(C)=O
inactive: [1] | [2] | [3] | [4] | [5] | [6] | [7] | [8] | [9]
active: [5] 87.2 µM

CNC[C@H](O)c1cccc(O)c1
inactive: all assays above

C#C[C@]1(O)CC[C@H]2[C@@H]3CCC4=Cc5oncc5C[C@]4(C)[C@H]3CC[C@@]21C
active: [1] 151 µM
inactive: all other assays above

O=C1c2ccccc2C(=O)N1SC1CCCCC1
active: [2] 61.2 µM | [3] 81.1 µM | [4] 47.6 µM and 86.6 µM | [5] 57 µM | [6] 49.3 µM | [7] 44.8 µM | [9] 76 µM
inactive: [1] | [2] | [3] | [5] | [6] | [7] | [9]

CCCCCCCCCCCCCOS(=O)(=O)O
active: [1] 148 µM | [2] 82.4 µM | [3] 85.6 µM | [6] 70.8 µM | [7] 85.4 µM | [8] 66.6 µM | [9] 83.6 µM
inactive: [4] | [5]

CC(CN1c2ccccc2Sc2ccccc21)N(C)C (stereo unspecified)
active: [2] 38.9 µM | [3] 43.6 µM | [7] 43.5 µM | [8] 39.8 µM
inactive: [1] | [3] | [5] | [7] | [9]

C=C(C)[C@@H]1CC[C@@H](C)C[C@@H]1O
inactive: all assays above

CCCc1c(OCCCOc2ccc(OCC(=O)O)cc2)ccc(C(C)=O)c1O
active: [2] 57 µM | [3] 63.8 µM | [6] 46.1 µM | [7] 66.6 µM | [8] 65.8 µM | [9] 69.2 µM
inactive: [1] | [4] | [5]

O=C(O)c1snc(Cl)c1Cl
inactive: all assays above

CCCCC(CC)COC(=O)/C=C\C(=O)OCC(CC)CCCC (stereo unspecified)
not listed: [5] | [8]
inactive: all other assays above

FC1(F)C(F)(F)C(F)(F)C2(F)C(F)(C1(F)F)C(F)(F)C(F)(F)C1(F)C(F)(F)C(F)(F)C(F)(F)C(F)(F)C12F (stereo unspecified)
not listed: [4] | [6]
inactive: all other assays above

CC(=O)[C@H]1CC[C@H]2[C@@H]3CC=C4C[C@@H](O)CC[C@]4(C)[C@H]3CC[C@]12C
not listed: [8]
inactive: all other assays above

CN(C)C(=N)N=C(N)N
not listed: [8]
inactive: all other assays above

O=C(Oc1ccccc1)c1ccc(O)cc1
not listed: [6]
inactive: all other assays above

O=C1CCCCCCCCCCCCCCO1
not listed: [4] | [5] | [6]
inactive: all other assays above

O=C[C@@H](O)[C@H](O)[C@H](O)CO
inactive: [1] | [2] | [3] | [4] | [9]

CC1(CO)CN(c2ccccc2)NC1=O (stereo unspecified)
not listed: [4] | [8] | [9]
inactive: all other assays above

CCCCCC=CCC(=O)OC
inactive: [1] | [2] | [4] | [5]

C=C(C)C(=O)O
not listed: [3]
inactive: all other assays above

CCCCCCCCCCCCCCCCCC(=O)OCC(CC)CCCC (stereo unspecified)
not listed: [5] | [8]
inactive: all other assays above

CCCCCCCCCCC(CO)CCCCCCCC (stereo unspecified)
not listed: [5] | [7]
inactive: all other assays above

CN(C)CCOCCN(C)C
inactive: all assays above

CCCC1CCC(=O)O1 (stereo unspecified)
not listed: [4] | [7] | [8]
inactive: all other assays above

CCCCCNCCCCC
not listed: [6] | [8]
inactive: all other assays above

CCC(=O)OCCC(C)CCC=C(C)C (stereo unspecified)
not listed: [4] | [9]
inactive: all other assays above
